Records with an inconclusive call do not appear. Unmarked numbers belong to inactive results. Activity calls are given as the source filed them. Calls follow the shape of the dose curve; as a rule, active = well fitted inhibition curve with a large enough effect; inconclusive = small, poorly fitted or top-dose-only effect; inactive = no such curve, though single readings can be large or run the other way.
Potency is read from the fitted curve at half-maximal effect.

A short description of this assay: BET inhibitor-based combinations targeting novel dependencies in MECOM-rearranged (r) AML: HNT-34 cell line (AID 2202234). Also: nearly all actives have a fitted effect of over 35% in size.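 As to viability (% of control): plate controls were vehicle wells for no effect and cell-free wells for full effect.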 Particulars: HNT-34 AML viability, CellTiter-Glo luminescence, 48 h; series mostly up to 46 µM; viability (% of control): at the top concentration. An excerpt:
Ecotropic viral insertion site 1 (EVI1) is located on chromosome 3q26.2 as part of the MECOM (MDS and EVI1 complex) locus. Under normal hematopoiesis, EVI1 is a regulator of hematopoietic stem cell maintenance and self-renewal and EVI1 levels decrease as the cells differentiate. In approximately 5-10% of de novo acute myeloid leukemia (AML) EVI1 is aberrantly expressed, including Chromosomal inv(3)(q21;q26.2) or t(3;3)(q21;q26.2) alterations (MECOM-r) that account for about 50% of AML with EVI1 overexpression 31. AMLs with high levels of EVI1 have a poor prognosis and an overall survival time averaging between 10-14 months. EVI1 overexpression confers resistance in leukemia cells, highlighting the need to develop new targeted therapies for EVI1 overexpressing AMLs. Here, we performed an unbiased chemical drug screening by evaluating the single agent activity of a collection of 2,480 oncology-focused, approved and investigational drugs (NCATS Mechanism Interrogation Plates, MIPE v5.0) against a panel of seven AML cell lines. These included four MECOM-r cell-lines (AML-191, AML-194, UCSD-AML1 and HNT-34) and three non-MECOM-r AMLs (MV4-11, OCI-AML3 and SET-2). Exploiting the mechanistic redundancy built in the library, we identified target-level sensitivities in MECOM-r AML cells and relative activity as compared to other AML subtypes.
A collection of 2480 mechanistically annotated dugs (MIPE v5.0) was used to screen four 3q26.2 rearranged AML cell lines and three non-3q26.2 rearranged AML cell lines. This library purposely exploits redundancy by including multiple inhibitors of key onco-targets, while simultaneously encompassing mechanistic diversity, targeting more than 800 distinct mechanisms of action. Briefly, cells were seeded in 5 uL of growth media using a Multidrop Combi dispenser into 1536 well white polystyrene tissue culture treated plates (Corning) at a density of 500cells/well. For each cell-line, for each of the 2480 drugs in MIPE v5.0 library, an 11-point dose curve was generated via a 1536 pin-tool. Plates were incubated for 48 hr at standard incubator conditions, covered by a stainless steel gasketed lid to prevent evaporation. Cell viability was determined by luminescence based, Cell Titer Glo assay (Promega). In detail, 3 uL of Cell Titer Glo were added to each well and plates were incubated at room temperature for 15 min with a stainless-steel lid in place. Luminescence readings were taken using a Viewlux (PerkinElmer) with a 2 s exposure time per plate. Compound dose-response curves were normalized to DMSO and empty well controls on each plate. Quantitative drug activity data from dose-response curves was determined utilizing area Under the Curve (AUC) and Z-transformed AUC (Z-AUC, a mean-centering transformation applied to each individual cell-line screened).
(ATP-based viability assays read luminescence as a measure of living cells.)
Take `N=C(N)c1ccc2nc(-c3cc(CC(=O)N[C@@H](CC(=O)O)C(=O)O)cc(-c4cc(S(N)(=O)=O)ccc4O)c3O)[nH]c2c1`: the “viability (% of control)” value was 106%.

For `Cc1ncsc1-c1ccc([C@H](C)NC(=O)[C@@H]2C[C@@H](O)CN2C(=O)[C@@H](NC(=O)COCCCOCCNC(=O)C[C@@H]2N=C(c3ccc(Cl)cc3)c3c(sc(C)c3C)-n3c(C)nnc32)C(C)(C)C)cc1`, the Potency is 0.0295 µM (active).

Regarding `COc1ccc([C@@H](O)[C@@H](C)Oc2ccc([C@H]3O[C@H](c4ccc(O[C@H](C)[C@H](O)c5ccc(OC)c(OC)c5)c(OC)c4)[C@H](C)[C@H]3C)cc2OC)cc1OC`, the Potency was 23.5 µM (active).

On to `C[C@@H]1Cc2c([nH]c3ccccc23)[C@@H](c2c(F)cc(/C=C/C(=O)O)cc2F)N1CC(C)(C)F`, for which the “viability (% of control)” value is 90.3%.

Turning to `C=C1CC[C@@H]2[C@](C)(CO)[C@H](O)CC[C@@]2(C)[C@@H]1C/C=C1/C(=O)OC[C@H]1O`, the Potency was 5.25 µM (active).

`CN(C)N=Nc1nc[nH]c1C(N)=O`: the “viability (% of control)” value is 105%.

Turning to `COc1nnc2ccc(N3CCC(c4ccc(OCCN5CCN(C)C(=O)[C@H]5C)cc4)CC3)nn12`, the Potency is 0.105 µM (active).

As for `CN1C(=O)N[C@H](Cc2c[nH]c3c(Cl)cccc23)C1=O`, the “viability (% of control)” value is 97.1%.

For the compound `CN(C)CC[C@H](CSc1ccccc1)Nc1ccc(S(=O)(=O)NC(=O)c2ccc(N3CCN(Cc4ccccc4-c4ccc(Cl)cc4)CC3)cc2)cc1[N+](=O)[O-]`, the Potency is 1.86 µM (active).

For the compound `Cn1c(NCCN(CCO)CCCc2ccc([N+](=O)[O-])cc2)cc(=O)n(C)c1=O`, the “viability (% of control)” value was 94.1%.

`O=C(c1ccc(Nc2nc(C3CC3)cn3c(-c4cn[nH]c4)cnc23)c(F)c1)N1CCOCC1`: the Potency is 5.25 µM (active).

For `CC(=O)O[C@@]12CO[C@@H]1C[C@H](O)[C@@]1(C)C(=O)[C@H](O)C3=C(C)[C@@H](OC(=O)[C@H](O)[C@@H](NC(=O)OC(C)(C)C)c4ccccc4)C[C@@](O)([C@@H](OC(=O)c4ccccc4)[C@H]21)C3(C)C`, the Potency was 0.0037 µM (active).

Turning to `COC(=O)[C@H](CCCN=C(N)N)NS(=O)(=O)c1ccc(C)cc1`, the “viability (% of control)” value was 103%.

`Cc1[nH]c2ccccc2c1CCNCc1ccc(/C=C/C(=O)NO)cc1`: the Potency is 0.0934 µM (active).

Regarding `COCCNc1cc(NC(=O)N2CCCc3cc(CN4CCN(C)CC4=O)c(C=O)nc32)ncc1C#N`, the viability (% of control) is 102% [at 8.46 µM].

Take `Cc1ccc(NC(=O)c2cccc(C(C)(C)C#N)c2)cc1Nc1ccc2ncn(C)c(=O)c2c1`: the Potency was 0.662 µM (active).

Turning to `CCO[C@@H]1OC(=O)C[C@@H]1NC(=O)[C@@H]1CCCN2C(=O)CC[C@H](NC(=O)c3nccc4ccccc34)C(=O)N12`, the “viability (% of control)” value was 106%.

For `CC(=O)CC(c1ccccc1)c1c(O)c2ccccc2oc1=O` (stereo not given), the “viability (% of control)” value is 89.8%.

`O=C(CO)N1CCC(c2[nH]nc(-c3ccc(Cl)cc3)c2-c2ccncn2)CC1`: the “viability (% of control)” value is 83%.

Turning to `CCN(CC)C(=O)Cc1csc(NS(=O)(=O)c2cccc(Cl)c2C)n1`, the “viability (% of control)” value was 95.6%.

In the case of `Cc1ccc(S(=O)(=O)Nc2cc(C(F)(F)F)ccc2C(=O)Nc2nc(-c3ccccc3)cs2)cc1`, the Potency was 7.42 µM (active).

For the compound `COc1ccc2[nH]c(S(=O)Cc3ncc(C)c(OC)c3C)nc2c1` (stereo not given), the “viability (% of control)” value is 75%.

Regarding `O=C(/C=C/c1ccc2ccc(C(F)(F)F)cc2n1)c1ccncc1`, the Potency is 1.32 µM (active).

Regarding `O=C(NC1CC1)c1cccc(-c2ccc3c(NC(=O)C4CC4)n[nH]c3c2)c1`, the Potency is 3.32 µM (active).

On to `NS(=O)(=O)c1ccc(S(=O)(=O)Nc2cccc3c(Cl)c[nH]c23)cc1`, for which the Potency is 1.32 µM (active).

Take `O=c1oc2c(C3OCCCO3)c(O)ccc2c2c1CNCC2`: the “viability (% of control)” value was 93.7%.

Take `CN1CCCN(C(=O)c2cccc(-c3ccc(/C=C4/C(=O)Nc5ccc(Cl)cc54)o3)c2)CC1`: the Potency is 2.63 µM (active).

`Cc1ccc(NC(=O)Nc2nnc(Sc3ncnc4cc(OCCCN5CCOCC5)ccc34)s2)cc1`: the Potency was 14.8 µM (active).

For the compound `CN(Cc1ccc(/C=C/C(=O)NO)cc1)CC12CC3CC(CC(C3)C1)C2`, the Potency is 0.148 µM (active).

On to `Cc1cc(-c2nc3cc(F)ccc3s2)ccc1NC(=O)[C@@H](N)CCCCN`, for which the Potency was 8.33 µM (active).

As for `Cn1cc(-c2cc(Oc3cc(F)c(NC(=O)C4(C(=O)Nc5ccccc5)CC4)cc3F)ccn2)cn1`, the Potency is 5.25 µM (active).

In the case of `COc1ccc(Cl)cc1-c1cc(=O)[nH]c(=S)n1CC(N)=O`, the “viability (% of control)” value was 104%.

For `COc1cc(O)c2c(c1)C1OC1C[C@H](O)[C@H](O)C(=O)C=CC[C@H](C)OC2=O` (stereo not given in full), the Potency is 0.934 µM (active).

Take `COc1ccc(Cl)c(Nc2nc3ccccc3nc2NS(=O)(=O)c2cccc(NC(=O)C(C)(C)N)c2)c1`: the Potency was 23.5 µM (active).

In the case of `COCCOc1cnc2ccn([C@H](C)c3nnc4c(F)cc(-c5cnn(C)c5)cn34)c(=O)c2c1`, the “viability (% of control)” value is 68.9%.

Turning to `CC(C)C(=O)OCC(=O)[C@@]12O[C@H](C3CCCCC3)O[C@@H]1C[C@H]1[C@@H]3CCC4=CC(=O)C=C[C@]4(C)[C@H]3[C@@H](O)C[C@@]12C`, the Potency is 20.9 µM (active).

In the case of `O=C1Nc2nc(-c3c(O)cccc3OCC3CC3)cc([C@@H]3CCCNC3)c2CO1`, the Potency is 18.6 µM (active).

Take `COC(=O)C1=C(C)NC(c2ncc(F)cc2F)=N[C@H]1c1ccc(F)cc1Cl`: the Potency was 16.6 µM (active).

Regarding `C=C1C(=CC=C2CCC[C@]3(C)[C@@H]([C@H](C)C=C[C@H](C)C(C)C)CC[C@@H]23)C[C@@H](O)C[C@@H]1O`, the Potency is 18.6 µM (active).

As to `CC(C)C[C@H](NC(=O)[C@H](Cc1ccccc1)NC(=O)OCc1ccccc1)C(=O)C=O`, the “viability (% of control)” value was 94.3%.

Source of the values: PubChem BioAssay (NCATS).
